# Measured values as given in the supplement of paper PMC6555819.
# Tests used:
# Assay in all cases: PBM binding z-score (relative to random genomic background probes); higher = stronger binding; sequences stand for … in GC…GCGATTGACAGCGTAGAATGAAGG
# [1] = system: FXR:RXRa (NR concentration 270 nM, RXRa partner concentration 90 nM)
# Method in brief: (§1)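 Binding z-scores were set against random background probes. The data came from custom Agilent 4×180K protein-binding microarrays carrying double-stranded probes with 34-nt variable regions, incubated 1 h with ligand-free nuclear receptor dimers. Partner-specific antibodies detected binding, and scanned fluorescence was regression-normalized.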
# [2] = system: LXRa:RXRa (NR concentration 270 nM, RXRa partner concentration 90 nM)
# Method in brief: as §1
# [3] = system: LXRa homodimer (NR concentration 270 nM)
# Method in brief: as §1
# [4] = system: LXRb:RXRa (NR concentration 270 nM, RXRa partner concentration 90 nM)
# Method in brief: as §1
# [5] = system: LXRb homodimer (NR concentration 270 nM)
# Method in brief: as §1
# [6] = system: PPARa:RXRa (NR concentration 270 nM, RXRa partner concentration 90 nM)
# Method in brief: as §1
# [7] = system: PPARg:RXRa (NR concentration 180 nM, RXRa partner concentration 90 nM)
# Method in brief: as §1
# [8] = system: PPARg:RXRa 270nM:90nM, anti-RXR (NR concentration 270 nM, RXRa partner concentration 90 nM)
# Method in brief: as §1
# [9] = system: PPARg:RXRa 30nM:10nM, anti-RXR (NR concentration 30 nM, RXRa partner concentration 10 nM)
# Method in brief: as §1
# [10] = system: PPARg:RXRa 90nM:30nM, anti-RXR (NR concentration 90 nM, RXRa partner concentration 30 nM)
# Method in brief: as §1
# [11] = system: PPARg:RXRa DBDmut IVT, anti-RXR (DBD mutation: RXRa K156A/R161A, NR concentration 270 nM, RXRa partner concentration 90 nM)
# Method in brief: as §1
# [12] = system: PPARg:RXRa IVT, anti-PPARg (NR concentration 270 nM, RXRa partner concentration 90 nM)
# Method in brief: as §1
# [13] = system: PPARg DBDmut:RXRa IVT, anti-PPARg (DBD mutation: PPARg1 K132A/R137A, NR concentration 270 nM, RXRa partner concentration 90 nM)
# Method in brief: as §1
# [14] = system: PPARg DBDmut IVT, anti-PPARg (DBD mutation: PPARg1 K132A/R137A, NR concentration 270 nM)
# Method in brief: as §1
# [15] = system: PPARg homodimer (NR concentration 180 nM)
# Method in brief: as §1
# [16] = system: PXR:RXRa (NR concentration 270 nM, RXRa partner concentration 90 nM)
# Method in brief: as §1
# [17] = system: PXR homodimer (NR concentration 270 nM)
# Method in brief: as §1
# [18] = system: RARa:RXR (NR concentration 270 nM, RXRa partner concentration 90 nM)
# Method in brief: as §1
# [19] = system: RARa homodimer (NR concentration 270 nM)
# Method in brief: as §1
# [20] = system: RARb:RXRa (NR concentration 270 nM, RXRa partner concentration 90 nM)
# Method in brief: as §1
Sequence,PBM binding z-score [1],PBM binding z-score [2],PBM binding z-score [3],PBM binding z-score [4],PBM binding z-score [5],PBM binding z-score [6],PBM binding z-score [7],PBM binding z-score [8],PBM binding z-score [9],PBM binding z-score [10],PBM binding z-score [11],PBM binding z-score [12],PBM binding z-score [13],PBM binding z-score [14],PBM binding z-score [15],PBM binding z-score [16],PBM binding z-score [17],PBM binding z-score [18],PBM binding z-score [19],PBM binding z-score [20]
CGTCCAAGGTCAAAGGTCGGTGAAGAGATGACGG,7.72,5.78,1.27,5.08,0.738,7.01,9.09,7.29,6.65,7.6,3.9,5.09,0.166,-0.0129,2.61,5.91,0.774,7.5,0.478,5.68
ACTTACGGGTCAACGAGGTTAAAGCACGCGTATA,7.3,5.07,0.882,4.97,0.527,6.09,6.14,5.57,2.44,4.29,3.22,4.19,0.985,1.02,2.28,5.38,3.33,5.36,0.479,4.53
TTTCCAAGGTGAGCTGAGGTCGTTGATCCAACTC,2.71,1.69,-0.117,0.979,-0.192,1.94,0.0102,1.07,0.576,0.913,1.18,2.2,0.272,0.546,0.272,4.97,1.26,2.04,-0.538,2.1
CGAACTAGGTCAGAACAGGACCGTGAAGGATGAT,0.998,0.352,-0.566,0.148,-0.568,2.94,5.07,4.33,1.63,3.44,7.33,7.06,2.11,0.843,0.797,0.0175,-0.758,0.594,-0.383,2.73
ATCTCTAGGTAAAGTTCACTGAAAGATCGATAGA,2.15,3.16,3.22,2.37,1.29,3.64,5.42,5.61,4.25,5.65,2.42,3.28,2.5,1.51,2.51,3.54,2.92,2.82,1.43,3.51
ATATGTAGGTTATCGGGTCTTTCAGTTTGCGCAT,0.832,1.52,1.05,1.64,1.21,3.2,5.24,4.68,2.04,3.97,7.73,6.72,2.3,2.32,2.02,1.2,1.43,1.07,1.78,1.3
ATCGCAAGGTCGACGAGGTGAGTATACACCGTTT,1.64,1.32,-0.778,1.06,-0.359,2.74,1.28,0.926,-0.0262,0.379,-0.013,1.1,0.104,0.00511,0.0263,1.89,0.566,2.55,-0.403,2.49
TCTCGGAGGACACGAAGGTCAGAGGTTTCCAGAG,1.53,1.38,0.357,1.1,-0.91,2.12,0.856,2.22,2.35,2.2,1.38,1.27,-0.769,-0.978,1.73,2.39,1.24,2.75,0.0674,3.42
CGAACTAGGACATTGACAGGACAGTGAATAGTAA,-0.0957,-0.0769,0.0961,-0.38,-0.79,0.451,0.933,0.247,0.384,0.344,4.34,3.36,1.39,0.241,0.296,-0.136,0.135,-0.244,-0.0168,0.136
TCTAGCAGGCCAGAGGGTCACTCACGAGGTACGG,0.586,0.658,-0.609,1.13,-1.2,2.2,1.46,2.63,1.82,2.54,0.776,0.783,-0.376,-1.19,1.31,1.51,-0.605,2.52,-0.397,2.25
CTCGAAAGGTCGTTCTCAGGTGAGTATACCAAAC,5.6,4.19,1.08,3.68,1.37,4.56,1.99,3.08,0.949,2.29,0.679,1.61,0.926,0.753,2.11,3.62,0.471,4.19,-0.0759,3.71
ATATGTAGGTTAGCTAGGGTCATTCAGACTAGGC,4.45,5.22,1.89,3.59,0.624,4.36,4.65,4.41,2.3,3.61,6.58,6.18,2.95,1.89,3.4,5.64,2.1,4.85,1.52,2.71
TTACCAAGGTGAAGGTCCTTGATCCCTCTGTAGA,0.794,0.644,-0.31,1.04,-0.95,1.87,1.33,2.39,0.878,2.03,1.64,2.67,-0.58,-0.0809,-0.00432,0.544,-0.323,1.01,-0.146,1.75
ACTAGTTGGTCCGCTGAGGTCACACACAATTCGG,2.59,2.61,1.91,3.24,0.456,3.57,1.38,1.99,0.517,1.36,0.592,1.67,0.377,-0.126,2.76,4.69,2.24,4.51,0.677,2.97
AGAACGAGGGCAATGAGTTGATGGCACGGGTGGC,0.145,0.254,-0.585,-0.493,-0.436,1.25,1.29,0.598,-0.239,0.238,3.36,2.88,1.3,-0.157,-0.0227,1.19,3.75,0.0282,-0.254,1.99
